Compound activity: PubChem BioAssay, several laboratories
PfHsp90 set2 = growth inhibition of PfHsp90-expressing yeast, primary screen, antimalarial PfHsp90 inhibitor project, S. cerevisiae, BacTiter-Glo luminescence, single point, set 2; BacTiter-Glo ATP, 48 h; yeast lacking PDR1 and PDR3 efflux regulators; inhibition, % at 9.4 µM; AID 504621, 2011; hit rate 0.32% among 310,000;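 active means every replicate shows inhibition above about 80%, whatever the replicate mean, limit read from the data; inconclusive means mean inhibition reaches the set limit but some replicate falls short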;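 further: 0% = DMSO neutral controls and 100% = 20 µM radicicol positive controls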
TIM10 inh = growth inhibitors of isogenic TIM10 control yeast, primary screen, counter-screen for tim10-1 yeast inhibitor project, luminescence, uHTS; S. cerevisiae TIM10 strain growth, BacTiter-Glo luminescence, 24 h; hit rate 1.4% among 330,000; inhibition, % at 10 µM;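 active means inhibition of 40% or more at the single tested concentration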;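 further: wild-type TIM10 isogenic control strain grown at permissive 25 °C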
V-ATPase pHluor = regulators of yeast V-ATPase proton pumping, primary screen, pHLuorin cytosolic pH fluorescence; hit rate 0.37% among 350,000; S. cerevisiae; response, % at 10 µM; AID 504577, 2011; in the data active means response mostly above about 7.3%, no sharp cut-off; inactive means mostly below about 5.4%; further: actives read high
tim23-1 inh = growth inhibitors of tim23-1 mutant yeast, primary screen, luminescence, uHTS; S. cerevisiae tim23-1 growth, BacTiter-Glo luminescence, 24 h; inhibition, % at 20 µM; hit rate 1.3% among 330,000;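 active means growth inhibition of the mutant yeast at or above 50%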;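 further: temperature-sensitive mutant grown at 25 °C; plate controls were DMSO-treated mutant yeast for no effect and medium wells lacking yeast for full effect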
tim10-1 inh = growth inhibitors of tim10-1 mutant yeast, primary screen, luminescence, uHTS; S. cerevisiae tim10-1 ts strain growth, BacTiter-Glo, 24 h; inhibition, % at 20 µM; hit rate 2.2% among 330,000;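 active means inhibition of at least 40%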;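 further: mutant grown at 25 °C; 0% = DMSO wells with yeast and 100% = wells holding no yeast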
tim10-1 confirm = growth inhibitors of tim10-1 mutant yeast, confirmation, single concentration, luminescence, S. cerevisiae; inhibition, % at 20 µM; shares compounds with tim10-1 inh; hit rate 56% among 7,400; AID 463213, 2010; S. cerevisiae tim10-1 ts strain growth, BacTiter-Glo, 24 h;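 active means inhibition of yeast growth at or above a set limit in either of two repeat tests at 20 µM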;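 further: tim10-1 mutant grown at permissive 25 °C to find synthetic lethal compounds; 0% = DMSO yeast wells and 100% = medium wells without yeast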
tim10 confirm = growth inhibitors of wild-type TIM10 yeast, confirmation, counter-screen for tim10-1 synthetic lethality project, single concentration, luminescence, S. cerevisiae; inhibition, % at 10 µM; S. cerevisiae tim10 strain growth, BacTiter-Glo luminescence, 24 h; shares compounds with TIM10 inh; hit rate 63% among 4,600;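 active means inhibition of yeast growth at or above a set limit in either of two replicates at 10 µM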;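 further: this counterscreen used the strain with wild-type TIM10; 0% = yeast with DMSO and 100% = medium wells lacking yeast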
An asterisk follows results filed as active; u = inconclusive; x = not tested or not shown. Compounds with a hit are over-represented: about 3.7% of the library has one in this group of screens.

SMILES	PfHsp90 set2	TIM10 inh	V-ATPase pHluor	tim23-1 inh	tim10-1 inh	tim10-1 confirm	tim10 confirm
O=C(Nc1cccc(S(=O)(=O)N2CCCC2)c1)c1ccc2ccccc2n1	-137.2	43.0*	-1.4	-2.3	46.5*	36.5*	38.5*
Nc1nn2cc(-c3ccccc3)nc2c2ccccc12	x	56.3*	-2.7	30.5	56.5*	52.8*	48.8*
Cc1sc2ncnc(SC(C)C(=O)N3c4ccccc4Sc4ccccc43)c2c1C (configuration not stated)	-21.8	-9.4	2.2	13.2	-5.3	x	x
O=C(O)c1ccccc1C(=O)NC1CCCc2ccccc21 (configuration not stated)	14.6	2.4	-0.2	4.9	-0.6	x	x
FC(F)Sc1ccc(NC(=S)NC2CCCC2)cc1	-16.4	58.9*	-3.0	35.5	53.2*	41.0*	26.9
COc1ccc(C(CNC(=O)c2ccc(NS(=O)(=O)c3ccc(F)c(C)c3)cc2)N2CCOCC2)cc1 (configuration not stated)	-16.4	0.2	-2.0	-2.6	-14.6	x	x
C#CCOCCOCCOCCNc1nc(N2CCN(C(=O)Cn3cc(CC(C)O)nn3)CC2)nc(N2CCN(C(=O)[C@H](CCCCN)n3cc(CC(C)O)nn3)CC2)n1 (some centres not stated)	-4.3	x	1.8	x	x	x	x
O=C(Nc1ccc(Cl)cc1Cl)c1cccc(N2C(=O)C=CC2=O)c1	107.4*	94.9*	77.9*	37.0	59.2*	96.2*	99.8*
S=C(NCc1cccs1)Nc1cccc(Cl)c1	x	47.4*	-2.6	42.0	45.3*	33.5*	43.2*
CCCCCCCCC[n+]1cccc2c3ccccc3ccc21	12.0	-53.2	-6.3	-51.6	16.4	x	x
O=C(c1ccc(Cl)cc1)c1cccc(O)c1	10.9	x	-4.8	x	x	x	x
CN(C(=O)COC(=O)/C=C/c1cccs1)C1CCCCC1	-0.7	-0.7	-1.9	24.1	2.2	x	x
COc1cccc(C(C[N+](=O)[O-])c2c(C)[nH]n(-c3ccccc3)c2=O)c1 (configuration not stated)	14.3	62.1*	5.8	27.3	51.4*	64.5*	89.2*
Cc1nn(C(C)(C)C)c(OC(=O)c2ccc(Br)o2)c1Sc1ccccc1	9.9	40.7*	-1.4	43.0	41.2*	36.1*	36.0*
COc1ccccc1NC(=O)Nc1ccnn1C1CCN(C(=O)c2cccnc2)CC1	-10.8	10.5	-1.5	7.5	-3.0	x	x
CSc1nsc(NN)n1	x	x	-2.3	x	x	x	x
CN(C)S(=O)(=O)c1ccc(N2CCCC2)c(C(=O)Nc2ccccc2Br)c1	x	-1.4	0.8	-5.1	1.8	x	x
CC(C)(C)n1[nH]c2c3c(ccc2c1=O)C(=O)c1ccccc1C3=O	x	65.5*	-0.8	27.6	45.3*	40.2*	57.1*
CC(C)c1ccc(NC(=S)NCc2cccs2)cc1	-35.9	44.5*	0.6	39.5	55.8*	36.2*	41.5*
COc1ccc(NC(=O)CSc2nnc(-c3ccc(F)cc3)o2)cn1	-17.0	-0.8	-5.4	4.8	-3.0	x	x
O=C1OC(c2ccccc2)=N/C1=C/c1cccc(OC(=O)c2cccs2)c1	25.1	51.4*	-2.4	9.0	48.3*	25.1	-0.1
CN1/C(=C\C(=S)Nc2ccccc2)C(C)(C)c2ccccc21	2.1	48.5*	-1.6	33.7	50.9*	47.2*	55.6*
COc1ccc2c(C)nc(Nc3nc(C)c(C)c(=O)[nH]3)nc2c1	-9.1	65.5*	0.4	49.1	71.0*	60.9*	50.4*
CCOC(=O)c1[nH]c(C)c(C(=O)Nc2cc(OC)ccc2OC)c1C	-3.8	36.2	-3.4	28.4	26.5	x	x
O=[N+]([O-])c1cccnc1N1CCC(c2cc(-c3cccc(C(F)(F)F)c3)n[nH]2)CC1	0.6	51.9*	-0.7	-4.3	43.2*	29.8*	-16.6
SMILES	PfHsp90 set2	TIM10 inh	V-ATPase pHluor	tim23-1 inh	tim10-1 inh	tim10-1 confirm	tim10 confirm
COc1ccccc1/C=C/C(=O)c1ccccc1	12.5	x	-1.6	x	x	x	x
CC(C)(C)NC(=O)c1ccc2c(c1)C1C3CCC(C3)C1C(c1ccccc1)N2 (configuration not stated)	6.5	41.5*	-1.5	44.4	44.1*	33.5*	-9.2
N=c1c2c(-c3ccccc3)c(-c3ccccc3)n(Cc3ccccc3)c2ncn1CCO	-9.1	47.8*	1.3	32.3	46.8*	36.3*	29.4
CCOc1ccc(NS(=O)(=O)c2ccc(C(=O)NC3CCC(O)CC3)cc2)cc1 (configuration not stated)	16.8	-20.4	-1.0	-4.1	-13.3	x	x
CCN(CC)C(=O)C1=C(C)N(Cc2ccc(C(C)(C)C)cc2)C(=O)C(CC(=O)NCc2ccco2)C1 (configuration not stated)	x	x	-1.7	x	x	x	x
COc1ccc(NC(=S)N(CCO)Cc2ccccc2)cc1	x	6.0	-1.6	18.6	-2.6	x	x
Cc1nc2ccc(S(=O)(=O)Nc3cccc(-c4nc5cccnc5s4)c3C)cc2s1	-27.0	5.3	-6.7	38.8	34.7	x	x
O=C1C=CC(=O)N1CCNc1ncc(C(F)(F)F)cc1Cl	101.2*	88.2*	13.4*	47.4	92.0*	94.3*	97.8*
CCc1cccc(N=c2c([N+](=O)[O-])nn(-c3ccc4c(c3)OCCO4)n2O)c1	-37.0	57.4*	1.5	46.9	48.2*	31.1*	41.7*
COc1cccc(NC(=O)CN(C)C(C)C(=O)N2CCCC2)c1 (configuration not stated)	-4.0	2.4	2.2	10.5	2.9	x	x
CCn1cc(Br)c(C(=O)Nc2ccc(OC)cc2)n1	-20.7	5.3	-0.7	-7.3	-3.7	x	x
COC(=O)c1sc(SC)c(-c2ccon2)c1C	0.1	-15.5	-1.4	34.0	10.1	x	x
O=C(Nc1ccc(Cl)c(Cl)c1)C1=Cc2ccccc2OC1	19.6	49.6*	-2.2	44.1	40.4*	53.0*	60.2*
CC1(C)CC2CC(C)(CN2C(=S)NC(=O)c2ccccc2Cl)C1 (configuration not stated)	13.5	41.6*	2.5	47.9	40.7*	31.6*	10.2
CCCCNC(=S)N/N=C/c1ccc(C)s1	-12.9	58.4*	0.4	38.2	56.8*	42.5*	53.7*
COC1=C(c2ccccc2)C(=O)c2ccccc2C1=O	u	88.8*	-0.3	36.8	80.1*	72.0*	90.5*
Cc1ccc(C(C(=O)NC2CCCCC2)N(CC2CCCO2)C(=O)CCCC(=O)Nc2ccccn2)cc1 (configuration not stated)	-42.5	5.4	5.8	11.9	6.8	x	x
CC(=O)N1CCOc2ccc(S(=O)(=O)N3CCCCC3)cc21	-25.9	0.5	1.3	1.9	2.6	x	x
